# Source: the supplement of paper PMC8728848
# This is one part of a sample in which the strongest signals are shown more often than they occur.
# What was measured:
# Experiment in all cases: glycan array binding signal (z-score within array); higher = stronger binding
# Settings in all cases: glycan notation: IUPAC condensed, linker removed
# Fuc(a1-2)Gal = molecular target: Fuc(a1-2)Gal
# Method in brief: (§1)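 The Consortium for Functional Glycomics database supplied 3228 glycan arrays, of which those lacking an available protein sequence were dropped. The binding signal, a within-array Z-score, was averaged across arrays of the same protein sequence and across linkers. Negative scores can be read as non-binding.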
# [1] = molecular target: Fuc(a1-2)Gal(b1-3)GlcNAc(b1-2)Man(a1-3)[Fuc(a1-2)Gal(b1-3)GlcNAc(b1-2)Man(a1-6)]Man(b1-4)GlcNAc(b1-4)GlcNAc
# Method in brief: as §1
# [2] = molecular target: Fuc(a1-2)Gal(b1-4)[Fuc(a1-3)]GlcNAc(b1-2)[Fuc(a1-2)Gal(b1-4)[Fuc(a1-3)]GlcNAc(b1-4)]Man(a1-3)[Fuc(a1-2)Gal(b1-4)[Fuc(a1-3)]GlcNAc(b1-2)Man(a1-6)]Man(b1-4)GlcNAc(b1-4)GlcNAc
# Method in brief: as §1
# [3] = molecular target: Fuc(a1-2)[Gal(a1-3)]Gal(b1-3)GlcNAc(b1-2)Man(a1-3)[Fuc(a1-2)[Gal(a1-3)]Gal(b1-3)GlcNAc(b1-2)Man(a1-6)]Man(b1-4)GlcNAc(b1-4)GlcNAc
# Method in brief: as §1
# [4] = molecular target: Fuc(a1-2)[Gal(a1-3)]Gal(b1-3)GlcNAc(b1-2)Man(a1-3)[Fuc(a1-2)[Gal(a1-3)]Gal(b1-3)GlcNAc(b1-2)Man(a1-6)]Man(b1-4)GlcNAc(b1-4)[Fuc(a1-6)]GlcNAc
# Method in brief: as §1
# [5] = molecular target: Fuc(a1-2)[Gal(a1-3)]Gal(b1-3)GlcNAc(b1-3)GalNAc
# Method in brief: as §1
# [6] = molecular target: Fuc(a1-2)[Gal(a1-3)]Gal(b1-4)GlcNAc
# Method in brief: as §1
# [7] = molecular target: Fuc(a1-2)[Gal(a1-3)]Gal(b1-4)[Fuc(a1-3)]GlcNAc(b1-3)GalNAc
# Method in brief: as §1
# [8] = molecular target: Fuc(a1-2)[GalNAc(a1-3)]Gal(b1-3)GalNAc(a1-3)[Fuc(a1-2)]Gal(b1-4)GlcNAc
# Method in brief: as §1
# [9] = molecular target: Gal(a1-3)Gal(b1-4)GlcNAc(b1-2)Man
# Method in brief: as §1
# [10] = molecular target: Gal(a1-3)[Gal(a1-4)]Gal(b1-4)GlcNAc
# Method in brief: as §1
# Gal(a1-6)Glc = molecular target: Gal(a1-6)Glc
# Method in brief: as §1
# Gal(b1-3)GalNAc(b1-3)Gal = molecular target: Gal(b1-3)GalNAc(b1-3)Gal
# Method in brief: as §1
# Gal(b1-3)GlcNAc = molecular target: Gal(b1-3)GlcNAc
# Method in brief: as §1
# [11] = molecular target: Gal(b1-3)[Fuc(a1-4)]GlcNAc(b1-3)Gal(b1-4)[Fuc(a1-3)]GlcNAc
# Method in brief: as §1
# [12] = molecular target: Gal(b1-3)[Fuc(a1-4)]GlcNAc(b1-6)GalNAc
# Method in brief: as §1
# [13] = molecular target: Gal(b1-3)[Neu5Ac(a2-6)]GlcNAc(b1-4)Gal(b1-4)Glc
# Method in brief: as §1
# Gal(b1-4)Glc = molecular target: Gal(b1-4)Glc
# Method in brief: as §1
# [14] = molecular target: Gal(b1-4)GlcNAc(b1-2)Man(a1-3)[Gal(b1-4)GlcNAc(b1-2)Man(a1-6)][Gal(b1-4)GlcNAc(b1-4)]Man(b1-4)GlcNAc(b1-4)[Fuc(a1-6)]GlcNAc
# Method in brief: as §1
# [15] = molecular target: Gal(b1-4)GlcNAc(b1-2)[Gal(b1-4)GlcNAc(b1-6)]Man(a1-6)[Gal(b1-4)GlcNAc(b1-2)Man(a1-3)]Man(b1-4)GlcNAc(b1-4)GlcNAc
# Method in brief: as §1
# [16] = molecular target: Gal(b1-4)GlcNAc(b1-3)Gal(b1-4)Glc
# Method in brief: as §1
# [17] = molecular target: Gal(b1-4)GlcNAc(b1-3)Gal(b1-4)GlcNAc(b1-3)Gal(b1-4)GlcNAc(b1-2)Man(a1-3)[Gal(b1-4)GlcNAc(b1-3)Gal(b1-4)GlcNAc(b1-3)Gal(b1-4)GlcNAc(b1-2)Man(a1-6)]Man(b1-4)GlcNAc(b1-4)[Fuc(a1-6)]GlcNAc
# Method in brief: as §1
# [18] = molecular target: Gal(b1-4)GlcNAc(b1-3)Gal(b1-4)GlcNAc(b1-3)GalNAc
# Method in brief: as §1
# [19] = molecular target: Gal(b1-4)GlcNAc(b1-3)GalNAc
# Method in brief: as §1
# Gal3S(b1-3)GalNAc = molecular target: Gal3S(b1-3)GalNAc
# Method in brief: as §1
# Gal6S(b1-3)GlcNAc = molecular target: Gal6S(b1-3)GlcNAc
# Method in brief: as §1
# [20] = molecular target: GalNAc(b1-3)Gal(a1-6)Gal(b1-4)Glc
# Method in brief: as §1
# Glc(b1-4)Glc = molecular target: Glc(b1-4)Glc
# Method in brief: as §1
# [21] = molecular target: GlcNAc(b1-2)[GlcNAc(b1-4)]Man(a1-3)[GlcNAc(b1-4)][GlcNAc(b1-2)[GlcNAc(b1-6)]Man(a1-6)]Man(b1-4)GlcNAc(b1-4)GlcNAc
# Method in brief: as §1
# [22] = molecular target: GlcNAc(b1-3)Gal(b1-4)GlcNAc(b1-3)Gal(b1-4)GlcNAc(b1-3)Gal(b1-4)GlcNAc(b1-3)Gal(b1-4)GlcNAc(b1-2)[GlcNAc(b1-3)Gal(b1-4)GlcNAc(b1-3)Gal(b1-4)GlcNAc(b1-3)Gal(b1-4)GlcNAc(b1-3)Gal(b1-4)GlcNAc(b1-6)]Man(a1-6)[GlcNAc(b1-3)Gal(b1-4)GlcNAc(b1-3)Gal(b1-4)GlcNAc(b1-3)Gal(b1-4)GlcNAc(b1-3)Gal(b1-4)GlcNAc(b1-2)Man(a1-3)]Man(b1-4)GlcNAc(b1-4)[Fuc(a1-6)]GlcNAc
# Method in brief: as §1
binder,measurement,setting,value
"CcfD (Bacteroides fragilis), Q5L9G4 (protein) MKKQNSIYTLLIALLCFVSSCDYLGVSDQLAGGLQNTEQVFDNVSYTKRWYANVFAGIPDYSGINSVNVGAFKNPWTGMCDELVVGYGNSSKYNNSDRNAANMGFHRYGDCYKYIRQANIFLQKAHPIMTTGTQGDQLLEDELTQMKANVRFMRAFYHYLLFEQYGPIILVKDKIYNATEDQDVPRNTVDEVIEYIDSELTAVASELTQEPIFEDKDYRAWPTKGVALAVRAKLWLYAASPLLNGGYREALSVTNPDGTRLFPDYDAGKWEKALAACKDFIDYAEAGRYELYKEYKDDNGAVIDPDKSVYNLFQKYTHEIIWATANNDWGGMNGDAFDRRIAPRCEKNGLGSTGVTQELVDAFYMKDGFPVSATAYLPQSTLYQEEGYGTYKDQNDNFSKKYTNVTVSNRYLNREPRFYNTVFFNGRQWPVSCNQVLFYNGGNSGVQEGQATLTGYMLFKRFNRSVSLTNPGVASQFRPSIIFRLADFYLMYAEAANEVNPNDARVLKYLNLVRERAGLPDIETLNPAIRGNQELQRAAIQRERQIELATEGQRYFDVRRWMIADKNGEGRQNGYVHGMNVRGESNDKEDFNRIVEASQIVFNRKMYLYPMPDSEMRKTKNLVQNPGW",glycan array binding signal (z-score),Fuc(a1-2)Gal,0.811
same,glycan array binding signal (z-score),[1],5.05
same,glycan array binding signal (z-score),[2],3.75
same,glycan array binding signal (z-score),[3],2.68
same,glycan array binding signal (z-score),[4],0.2
same,glycan array binding signal (z-score),[5],0.095
same,glycan array binding signal (z-score),[6],0.056
same,glycan array binding signal (z-score),[7],0.64
same,glycan array binding signal (z-score),[8],2.62
same,glycan array binding signal (z-score),[9],-0.588
same,glycan array binding signal (z-score),[10],-1.43
same,glycan array binding signal (z-score),Gal(a1-6)Glc,-0.384
same,glycan array binding signal (z-score),Gal(b1-3)GalNAc(b1-3)Gal,-0.456
same,glycan array binding signal (z-score),Gal(b1-3)GlcNAc,0.42
same,glycan array binding signal (z-score),[11],2.86
same,glycan array binding signal (z-score),[12],-0.036
same,glycan array binding signal (z-score),[13],0.607
same,glycan array binding signal (z-score),Gal(b1-4)Glc,-0.056
same,glycan array binding signal (z-score),[14],3.04
same,glycan array binding signal (z-score),[15],-0.896
same,glycan array binding signal (z-score),[16],0.627
same,glycan array binding signal (z-score),[17],1.57
same,glycan array binding signal (z-score),[18],0.43
same,glycan array binding signal (z-score),[19],-0.998
same,glycan array binding signal (z-score),Gal3S(b1-3)GalNAc,0.942
same,glycan array binding signal (z-score),Gal6S(b1-3)GlcNAc,1.26
same,glycan array binding signal (z-score),[20],-0.64
same,glycan array binding signal (z-score),Glc(b1-4)Glc,1.59
same,glycan array binding signal (z-score),[21],-0.548
same,glycan array binding signal (z-score),[22],6.49
